PubChem BioAssay AID602478 (National Center for Advancing Translational Sciences (NCATS), 2012)
Inconclusive results are not listed. Where a call stands in place of a potency, no number is given. Calls of active or inactive are those of the source. The call rests on the fitted dose curve; in most records, active means well fitted activation curve with a large enough effect; inconclusive means small, poorly fitted or top-dose-only effect; inactive means flat fitted curve, though single readings scatter.

target: Luciferin 4-monooxygenase (Photinus pyralis) (UniProt P08659); experiment: FLuc inhibitory activity for the follow-up compounds in a cell-based translational read-through assay (72 hour incubation); settings: GripTite 293 FLucUGA read-through, luminescence; series mostly up to 38.3 µM
From the text: NCGC Assay Overview: Firefly (Photinus pyralis) luciferase is one of the most commonly used transcriptional reporters. It is considered one of the more dynamically responsive reporters - that is, responsive to changes in reporter transcription - as it requires no post-translational modifications and is enzymatically active directly after protein synthesis (Wood, 1998). With no endogenous expression in mammalian cells and without the requirement of external excitation, it offers very little background signal, thus generally providing excellent signal to background for most assays. Previous profiling work to determine the prevalence of compounds that affect FLuc enzymatic activity (PubChem AID 411) identified that ~3% of the MLSMR library (then at ~72K) inhibited FLuc (Auld et al., 2008). […] Of the compounds identified in this profile that inhibited FLuc, 151 compounds were selected for further analysis, in an effort to better understand their mode of inhibiting FLuc. The assay described here was to determine the activity of the compounds in a cell-based firefly luciferase reporter gene assay originally designed to identify compounds that enchanced translational read-through of a FLuc cDNA that contained a premature stop codon (Auld et al., 2009; Auld et al., 2010). Compounds that enhance translational read-through or compounds that stabilize FLuc intracellularly are identified as active compounds in the assay.
NCGC Assay Protocol Summary: Reagents: Transient transfection of FlucUGA construct: TransFast Transfection Reagent (Promega #E2431); FLucUGA construct (refer to Auld et al., 2009) #GripTite 293 MSR Cell Line (Invitrogen #R795-07) #Complete growth media: DMEM (Invitrogen #11965), 10% HIFBS, 0.1mM MEM NEAA, 5mL/L pen-strep (of 5000U/mL stock), 600ug/mL Geneticin #Assay media: DMEM without phenol red (Invitrogen #21063), 5% charcoal-stripped HIFBS (Hyclone #SH30071.03), 0.1mM MEM NEAA In-house detection reagent: 300mM Tris-HCl, 300mM Trizma base, 300mM MgCl, 1% Triton-X100, 5mM DTT, 500uM Coenzyme A trilithium salt (Sigma #C3019),450uM ATP (Sigma #A7699), 1mM D-luciferin sodium salt monohydrate (Biosynth #L8240) Control compounds used were two known firefly luciferase inhibitors (3-(5-(3-chlorophenyl)-1,2,4-oxadiazol-3-yl)benzoic acid and 5-(2-fluorophenyl)-3-phenyl-1,2,4-oxadiazole), and DMSO. Assay Summary: Transient transfection of FlucUGA construct: Day 1: GripTite cells were plated in T175 flasks at a density of 1.75 x 10^7 cells/T175 flask in complete growth media without Geneticin and allowed to grow ON in a 37 degrees Celsius incubator. Day 2: Cells in T175 flask were transfected - with 10ug of DNA and 30uL Transfast in 12mL complete growth media without serum and without Geneticin for 4 hours at 37 degrees Celsius. After incubation, cells were trypsinized, spun down, and resuspended to a concentration of 3.3 x 10^5 cells/mL in assay media. 6uL of cells in assay buffer were dispensed at 2000cells/well (3.3 x 10^5 cells/mL) into Greiner solid-white TC-treated 1536-well plates using a Multidrop Combi (Thermo Fisher Scientific). Plates were incubated for one hour at 37 degree Celsius, 95% humidity, 5% CO2. These assay plates were then treated with 23nL of compound or DMSO using a Kalypsys pin tool, which allows for delivery of a 12-point titration of each compound to the assay plate, with a final compound concentration ranging from approximately ~38uM to 0.2nM. Assay plates were then incubated for 72 hours. After incubation, plates were washed three times with DPBS (7uL/well). After the third wash, 6uL of DPBS was added to each well. 3uL of 3X luciferase detection reagent was then added to each well using a flying reagent dispenser (FRD). After a 15 minute incubation to allow for cell lysis, luciferase activity was measured using a ViewLux CCD imager (PerkinElmer), with an average exposure time of 2-12 seconds.

Luciferin 4-monooxygenase (Photinus pyralis), sequence (P08659 whole entry, looked up): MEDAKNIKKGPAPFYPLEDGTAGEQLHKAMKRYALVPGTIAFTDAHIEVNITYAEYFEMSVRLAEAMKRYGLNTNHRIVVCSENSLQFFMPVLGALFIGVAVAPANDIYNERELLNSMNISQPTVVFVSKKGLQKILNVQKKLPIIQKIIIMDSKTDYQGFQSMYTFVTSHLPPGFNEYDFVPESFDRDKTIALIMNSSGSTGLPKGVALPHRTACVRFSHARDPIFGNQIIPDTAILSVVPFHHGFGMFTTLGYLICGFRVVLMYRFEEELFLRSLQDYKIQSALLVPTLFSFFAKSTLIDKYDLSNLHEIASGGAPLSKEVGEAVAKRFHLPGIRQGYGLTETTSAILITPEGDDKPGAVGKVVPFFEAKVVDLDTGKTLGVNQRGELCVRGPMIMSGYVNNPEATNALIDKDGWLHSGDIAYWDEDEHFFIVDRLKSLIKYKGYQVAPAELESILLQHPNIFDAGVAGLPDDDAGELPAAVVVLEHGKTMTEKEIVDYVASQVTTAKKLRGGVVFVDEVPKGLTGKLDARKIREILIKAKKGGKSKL

Row | Structure (SMILES) | Potency
1 | COc1ccc2nc(NC(=O)c3ccc([N+](=O)[O-])o3)sc2c1 | 20 µM (active)
2 | Nc1ccc(-c2nc3cc(N)ccc3s2)cc1 | 22.5 µM (active)
3 | Cc1ccc2nc(-c3ccc(N)cc3)sc2c1 | 1.42 µM (active)
4 | Cc1cccc(C(=O)Nc2ccccc2C(=O)Nc2ccc(C(=O)O)cc2)c1 | inactive
5 | COc1ccc(-c2nc3ccccc3s2)cc1O | 14.2 µM (active)
6 | Cc1ccc(C(=O)Nc2ccc(C(=O)O)cc2)cc1S(=O)(=O)Nc1ccccc1 | inactive
7 | O=C(Nc1ccccc1C(=O)O)c1cc(S(=O)(=O)Nc2cccc(F)c2)ccc1Cl | inactive
8 | CC(=O)Nc1cccc(C(=O)Nc2ccccc2C(=O)O)c1 | inactive
9 | COc1ccc(C(=O)Nc2cccc(C(=O)O)c2)cc1S(=O)(=O)N1CCCC1 | inactive
10 | O=C(Nc1ccccc1C(=O)O)c1cccc(NC(=O)c2ccc(Br)o2)c1 | inactive
11 | Cc1cccc(C(=O)Nc2ccc(-c3nc4ccccc4s3)cc2Cl)c1 | inactive
12 | CCCOc1cccc(C(=O)Nc2ccc(-c3nc4ccccc4s3)c(Cl)c2)c1 | inactive
13 | Cc1cccc(NS(=O)(=O)c2cccc(C(=O)Nc3cccc(C(=O)O)c3)c2)c1 | inactive
14 | COc1cccc(OC)c1C(=O)Nc1cccc(C(=O)Nc2cccc(C(=O)O)c2)c1 | inactive
15 | COc1ccc(-c2nc3ccccc3s2)cc1NC(=O)c1ccc(F)cc1 | inactive
16 | O=C(O)c1ccc(NC(=O)c2cccc(C(=O)Nc3ccc(C(=O)O)cc3)c2)cc1 | inactive
17 | O=C(Nc1ccccc1C(=O)O)c1ccc(NC(=O)C2CCCCC2)cc1 | inactive
18 | Cc1c(NC(=O)C(C)(C)C)cccc1-c1nc2ccccc2s1 | inactive
19 | COc1ccc2nc(NC(=O)c3ccc(S(=O)(=O)N4CCCC(C)C4)cc3)sc2c1 (stereo not given) | inactive
20 | Oc1ccc(-c2nc3ccccc3s2)c(O)c1 | 12.6 µM (active)

Row | Structure (SMILES) | Potency
21 | O=C(O)c1cccc(NC(=O)c2cccc(NC(=O)C3CCCO3)c2)c1 (stereo not given) | inactive
22 | CCOc1ccc2nc(NC(=O)c3ccccc3)sc2c1 | 1.79 µM (active)
23 | Cc1ccc(S(=O)(=O)N2CCOCC2)cc1C(=O)Nc1ccccc1C(=O)O | inactive
24 | CC(C)Oc1ccc(C(=O)Nc2ccc(-c3nc4ccccc4s3)cc2)cc1 | inactive
25 | COc1ccc(-c2cccc(C(=O)Nc3cccc(C(=O)O)c3)c2)cc1 | 12.6 µM (active)
26 | O=C(Cc1ccc(Cl)cc1)Nc1cccc(C(=O)Nc2ccccc2C(=O)O)c1 | inactive
27 | COc1ccc2nc(NC(=O)c3cccc(S(=O)(=O)N4CCOCC4)c3)sc2c1 | inactive
28 | CCOc1ccc(C(=O)Nc2ccccc2C(=O)O)cc1 | 14.2 µM (active)
29 | COc1ccc2nc(NC(=O)c3ccco3)sc2c1 | 0.634 µM (active)
30 | O=C(Cc1ccccc1)Nc1ccc(C(=O)Nc2ccccc2C(=O)O)cc1 | inactive
31 | Cc1ccc(C(=O)O/N=C(\N)c2ccccn2)cc1 | 2.25 µM (active)
32 | Cc1ccc2sc(-c3ccc(N)cc3)nc2c1 | 0.356 µM (active)
33 | CC(C)(C)NC(=O)c1ccccc1-c1nc2ccccc2s1 | inactive
34 | CCOc1ccc2nc(NC(=O)c3cccnc3)sc2c1 | 3.56 µM (active)
35 | COc1ccc(Br)cc1C(=O)Nc1ccc(C(=O)O)cc1 | inactive
36 | COc1cc(OC)cc(C(=O)Nc2ccccc2-c2nc3ccccc3s2)c1 | inactive
37 | COc1ccc2nc(NC(=O)c3cnccn3)sc2c1 | 3.56 µM (active)
38 | O=C(Nc1ccccc1C(=O)O)c1ccc(NC(=O)C2CCCO2)cc1 (stereo not given) | inactive
39 | CC(=O)Oc1ccc(C(=O)Nc2ccccc2C(=O)Nc2ccc(C(=O)O)cc2)cc1 | inactive
40 | Cc1ccc(C(=O)Nc2cccc(C(=O)O)c2)cc1S(=O)(=O)N1CCCCC1 | 3.18 µM (active)
